This is a sample that favours compounds with a hit; in the whole collection about 12% have one here.
TDP1 block = TDP1 (human) enzyme inhibition | recombinant TDP1, AlphaScreen DNA substrate cleavage | Q9NUW8 | Potency, µM (highest dose often 130 µM), inactives show at the top dose activity change, negative = inhibition, hits mostly inhibitors | 350,000 compounds, 0.28% hits | AID 485290; also: potency is read from the fitted curve at half-maximal effect; % is scaled to controls: 0 for no effect and ±100 for the full control effect; nearly all actives have a fitted effect of over 40% in size
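Recombinant human Tdp1 (E. coli-expressed, 1 nM final) preincubated with compounds 15 min at room temperature, then 5'-biotin/3'-phosphotyrosine-FITC DNA substrate (15 nM final) added for 5 min. AlphaScreen beads (10 ug/ml final) added 10 min; cleavage lowers signal.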
G9a inh-1 = G9a (human) methyltransferase inhibition; G9a H3K9 monomethylation, AlphaScreen, 2 h; Q96KQ7; 350,000 compounds, 8.8% hits; Potency, µM (series often up to 102 µM), for inactives: top-dose activity, negative = inhibition, actives largely listed as inhibitors; AID 504332; also: potency is read from the fitted curve at half-maximal effect; % is scaled to controls: 0 for no effect and ±100 for the full control effect; nearly all actives have a fitted effect of over 75% in size
Target sequence (Q96KQ7 913-1193 limits assumed): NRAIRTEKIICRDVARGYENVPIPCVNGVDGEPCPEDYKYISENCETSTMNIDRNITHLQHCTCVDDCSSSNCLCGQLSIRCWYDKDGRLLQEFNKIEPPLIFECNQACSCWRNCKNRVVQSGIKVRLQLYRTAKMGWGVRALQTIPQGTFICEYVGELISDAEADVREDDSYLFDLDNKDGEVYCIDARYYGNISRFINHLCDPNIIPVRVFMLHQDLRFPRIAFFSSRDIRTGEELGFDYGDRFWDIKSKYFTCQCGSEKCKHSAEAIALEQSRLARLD
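Enzyme 20 nM + cpd, 15 min RT; add b-H3K9 pep 500 nM / SAM 20 uM; 2 h RT; anti-H3K9me1 Ab 0.5 ug/mL + SA donor / anti-rabbit acceptor beads 20 ug/mL each, 10 min; AlphaScreen read.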
HP1b chromo inh = blocks HP1-beta chromodomain binding to methylated histone tails. P83916. AlphaScreen HP1-beta / biotin-H3K9me3 peptide binding. Potency, µM (doses to about 114 µM), for inactives: top-dose activity change, negative = inhibition, actives largely listed as inhibitors. 390,000 compounds, 0.56% hits; also: potency is read from the fitted curve at half-maximal effect; nearly all actives have a fitted effect of over 70% in size
Target sequence (P83916 whole entry, looked up): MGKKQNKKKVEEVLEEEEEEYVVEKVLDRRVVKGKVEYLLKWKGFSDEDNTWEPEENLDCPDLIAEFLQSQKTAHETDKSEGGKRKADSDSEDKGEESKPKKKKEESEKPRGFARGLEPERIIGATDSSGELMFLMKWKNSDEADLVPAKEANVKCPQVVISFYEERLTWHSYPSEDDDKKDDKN
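Compound inhibition of the preformed complex between 50 nM HP1-beta and 50 nM biotinylated H3K9me3 peptide was read by AlphaScreen. Buffer was PBS pH 7.4 with 0.01% Tween-20. Incubations ran 30 min at room temperature, with 10 ug/mL donor/acceptor beads.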
BAZ2B block = blocks human BAZ2B. Q9UIF8. AlphaScreen BAZ2B-H3K14Ac peptide displacement. Potency, µM (titrated, usually from 114 µM), inactives show at the top dose activity change, negative = inhibition, usual class: inhibitors. 360,000 compounds, 4.4% hits. AID 504333; also: potency is read from the fitted curve at half-maximal effect; % is scaled to controls: 0 for no effect and ±100 for the full control effect; nearly all actives have a fitted effect of over 60% in size
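AlphaScreen displacement: compounds (up to 110uM) incubated 30 min at room temperature with a preformed 50 nM BAZ2B/50 nM biotinylated H3K14Ac peptide complex in PBS pH 7.4 with Tween-20. Donor and acceptor beads at 10 ug/mL final added, 20 min light-protected before reading.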
Sfp inh = blocks B. subtilis Sfp PPTase activity | Q9F4F7 | Biochemical Sfp PPTase activity, qHTS | Potency, µM, inactives show largest response in the series, negative = inhibition, usual class: inhibitors | 310,000 compounds, 3.5% hits | AID 1490;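 also: the enzyme is Sfp with the accession as filed and its product quenches rhodamine fluorescence; potency is read from the fitted curve at half-maximal effect; 0% = enzyme reaction without inhibitor and -100% = no enzyme wells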
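Reaction rates are the 30-min fluorescence difference (ex 525, em 598 nm) in wells containing 15 nM Sfp, 5 uM rhodamine-CoA and 12.5 uM BHQ-2-YbbR at pH 7.6 with 10 mM MgCl2.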
JMJD2A Tudor = blocks the human JMJD2A Tudor domain; O75164; AlphaScreen JMJD2A-Tudor / H3K4me3 peptide binding; Potency, µM (top dose mostly 114 µM), for the others: top-dose activity change, negative = inhibition, most hits filed as inhibitors; 390,000 compounds, 4.4% hits; also: potency is read from the fitted curve at half-maximal effect; % is scaled to controls: 0 for no effect and ±100 for the full control effect; nearly all actives have a fitted effect of over 50% in size
JMJD2E confirm = confirmation of inhibitors of human JMJD2E demethylase. shares compounds with JMJD2A Tudor. Recombinant JMJD2E, FDH-coupled NADH fluorescence (FDH is formaldehyde dehydrogenase). Potency, µM (series often up to 56.8 µM), for the others: top-dose activity change, negative = inhibition, most hits filed as inhibitors. 140 compounds, 93% hits. AID 2677
FDH counter = FDH (Pseudomonas putida) inhibition counter-screen | shares compounds with JMJD2A Tudor | FDH enzyme assay, NADH fluorescence kinetic | Potency, µM (doses to about 56.7 µM), without a hit: at the highest dose activity, negative = inhibition, most hits filed as inhibitors | 140 compounds, 10% hits
G9a inh-2 = inhibits human G9a histone lysine methyltransferase, hit confirmation | 370 compounds, 89% hits | AID 588344 | shares compounds with JMJD2A Tudor | G9a H3K9 monomethylation, AlphaScreen, 2 h | Potency, µM, actives largely listed as inhibitors; also: potency is read from the fitted curve at half-maximal effect; nearly all actives have a fitted effect of over 65% in size
RGS4 inh = confirmation of human RGS4 inhibitors; shares compounds with JMJD2A Tudor; RGS4 GAP activity, Transcreener GDP fluorescence polarization; Potency, µM, actives largely listed as inhibitors; 25 compounds, 80% hits
Target sequence (P49798 whole entry, looked up): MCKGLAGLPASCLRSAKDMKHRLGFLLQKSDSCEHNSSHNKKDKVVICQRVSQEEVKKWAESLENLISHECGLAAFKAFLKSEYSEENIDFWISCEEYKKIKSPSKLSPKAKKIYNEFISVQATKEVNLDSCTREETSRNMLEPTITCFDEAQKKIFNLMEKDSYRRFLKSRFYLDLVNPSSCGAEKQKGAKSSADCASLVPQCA
Active calls of the source: *; ? = inconclusive; . = no result given; ! = not confirmed by another sample; [ ] = another dose, or the depositor's remark. Calls follow the shape of the dose curve; as a rule, active = well fitted curve in the direction sought with a large enough effect; inconclusive = small, poorly fitted or top-dose-only effect, or another doubt; inactive = no such curve, though single readings can be large; an effect the other way counts as inactive or inconclusive.

SMILES | TDP1 block | G9a inh-1 | HP1b chromo inh | BAZ2B block | Sfp inh | JMJD2A Tudor | G9a inh-2 | others
O=C(Nc1nc(-c2ccccn2)cs1)c1cccc(-n2cnnn2)c1 | . | 10%[59 µM] | 105% | 50µM* | ? | 79µM* | . | RGS4 inh=?
CN(C)c1cccc(C(=O)Nc2cccc(F)c2)c1 | 3% | ? | 14% | ? | -14% | -35% | 7.1*
O=C(CCN1CCC(c2ccccc2)C1)c1ccc2c(c1)OCCO2 (stereo not drawn) | 7% | 7.9µM* | 13% | ? | 50µM* | -24% | 5.1*
CC(C)(C)C1CCc2c(sc(NC(=O)c3ccncc3)c2C(=O)Nc2ccccc2Cl)C1 (stereo not drawn) | . | 2.2µM* | 26% | -28% | . | ? | ?
CCCn1c(=C(C#N)C#N)s/c(=C2\C=Cc3ccccc3N2CC)c1=O | 0% | -1%[59 µM] | 5% | -4% | 20% | -22% | .
CSCC[C@H](NC(=O)[C@H](CCCN=C(N)N)NC(=O)[C@@H]1CCCN1C(=O)[C@H](Cc1ccccc1)NC(=O)[C@H](C)NC(=O)[C@H](CC(C)C)NC(=O)[C@H](Cc1ccc(O)cc1)NC(=O)[C@H](CC(N)=O)NC(=O)[C@@H](N)CCSC)C(N)=O | 9% | . | . | . | 6% | . | .
CC1(C)Cc2ccccc2C(NNC(=O)c2ccccc2)=N1 | 3% | -32% | -1% | 9% | 9% | 6% | .
COc1ccc(OC)c(NC(=O)CSc2ccc(-c3cccs3)nn2)c1 | 3% | 2.8µM* | -15% | -19% | . | ? | 10*
COc1ccc(CC(=O)NCC(=O)Nc2ccccc2Br)cc1 | 6% | 5% | 1% | -4% | 14% | -3% | .
Oc1ccc(CN2CCCc3ccccc32)c2cccnc12 | 9% | 1.6µM* | ? | 35µM* | -4% | ? | . | JMJD2E confirm=1.3µM*;FDH counter=-27%
Cc1ccc(CCN2CC(C(=O)NCCCN3CCCCC3)CC2=O)cc1 (stereo not drawn) | 2% | 1%[59 µM] | 69% | -2% | 26% | -9% | .
Cc1ccc(NC(=O)CSc2nc(=O)cc(N)n2-c2ccccc2)cc1 | -2% | 2%[59 µM] | 36% | -3% | 11% | 2% | .
O=C(O)C(Cc1ccccc1)N1C(=O)c2ccccc2C1=O (stereo not drawn) | 4% | 4% | 37% | -1% | 36% | -14% | .
Clc1ccc(C=NN2CCCCCC2)cc1Cl | . | . | 17% | . | . | ? | .
COc1ccc(-c2csc3ncnc(N4CCN(Cc5ccccc5)CC4)c23)cc1 | 7%[56.1 µM] | -17% | 13% | ? | -15% | -26% | .
Cc1nn(-c2ccccn2)c2c1C(=O)C(Br)CC2 (stereo not drawn) | ? | 1.3µM* | ? | . | 4µM* | 13µM* | 0.25*
Cc1ccccc1Nc1ncnc2c1c(-c1ccccc1)cn2-c1ccc(F)cc1 | 0% | 5%[59 µM] | 37% | -1% | . | -9% | .
CN(C(=O)CSc1nnc(-c2ccccc2)c(-c2ccccc2)n1)C1CCS(=O)(=O)C1 (stereo not drawn) | 8% | 8%[59 µM] | 32% | -11% | -4% | -27% | .
COc1ccc(S(=O)(=O)N2CCC(C(=O)NCc3ccncc3)CC2)cc1C | . | 21% | 24% | 2% | 7% | -4% | .
Cc1ccc(-c2nn3c(C)nnc3s2)cc1NC(=O)c1ccc(-c2cccc(Cl)c2)o1 | -1% | ? | 55% | -8% | 22µM* | ? | ?
COC(=O)CC1=NN(c2nc3ccccc3s2)C(=O)/C1=C/N(C)C | 8% | 9%[59 µM] | 28% | -2% | 6% | -16% | .
O=S(=O)(NN1CCOCC1)c1ccc(Br)cc1 | 2% | 0.4µM* | 40% | 0% | 1% | -3% | 1.6*
COc1ccc(S(=O)(=O)N2CCCCC2)cc1NC(=O)c1cc(C)on1 | 3% | 4% | 27% | . | 7% | -10% | .
CN(C)c1ccc(NC(=O)C2(c3cccs3)CCOCC2)cc1 | 5% | 2.8µM* | -15% | 40µM* | . | ? | 7.1*
Cc1ccc(CN2CCCn3nc(C(=O)NCCc4ccccc4Cl)cc3C2=O)cc1 | 1% | 2%[12.7 µM] | 26% | -2% | . | 5% | .
SMILES | TDP1 block | G9a inh-1 | HP1b chromo inh | BAZ2B block | Sfp inh | JMJD2A Tudor | G9a inh-2 | others
O=C(c1cccnc1)N1CCN(Cc2ccc3c(c2)OCO3)CC1 | ? | ? | ? | 50µM* | ? | 6.3µM* | 7.1*
CCOc1ccc(NC(=O)CN2CCN(CC(=O)c3ccc(OCC)cc3)CC2)cc1 | 14% | 2.8µM* | 46% | 8% | -6% | ? | 5.6*
CNc1ncncc1-c1ccccc1C(F)(F)F | . | ? | . | . | ? | . | . | RGS4 inh=27*
CN(C)CCCN(C(=O)c1ccc(Br)s1)c1nc2cc3c(cc2s1)OCCO3 | . | ? | 0% | 0% | . | -36% | .
O=C(OCc1ccccc1)/C(=C/c1cccc([N+](=O)[O-])c1)NC(=O)c1ccco1 | 5% | -4% | 25% | 1% | 1% | -21% | .
Cc1cc2nn(-c3ccc(F)cc3)nc2cc1N | . | 1µM* | 8% | -28% | ? | -25% | 0.56*
Cc1cc(C)cc(NC(=S)N2CCC(NC(=O)c3ccco3)CC2)c1 | -4% | 3% | 8% | -8% | 4% | -8% | .
COc1ccc(Cn2ccc3nc(C)c(C(=O)NCc4ccc(SC)cc4)cc3c2=O)cc1 | 5% | 0%[59 µM] | -12% | -10% | . | -27% | .
CN(C)c1ccc(NC(=O)Nc2cccc(Cl)c2)cc1 | 10% | 1.1µM* | -31% | 40µM* | -9% | ? | 1.4*
CCOc1ccc(NC(=O)CN2CCN(CC(=O)c3ccc(OC)c(OC)c3)CC2)cc1 | 5% | 2.5µM* | 0% | 8% | 8% | ? | 45*
CCn1c2ccccc2c2cc(NC(=O)N3CCOCC3)ccc21 | 2% | ? | -11% | ? | -3% | -18% | 10*
CS(=O)(=O)N1CCC(C(=O)NNC(=O)Nc2ccc(F)c(Cl)c2)CC1 | 3% | 39% | 16% | -11% | 13% | -9% | .
Cc1cc2oc(C(=O)Nc3ccc(S(=O)(=O)Nc4onc(C)c4C)cc3)cc(=O)c2cc1C | 6% | 8%[59 µM] | 1% | 3% | . | -26% | .
